TPT1 inhibitor: blocks Candida albicans tRNA 2'-phosphotransferase. recombinant caTPT1, FP RNA substrate dephosphorylation. inhibition, % at 5 µM. 300,000 tested, 0.81% active. AID 1962;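 active = inhibition above the mean of all tested compounds plus 3 SD, set per screening campaign, cut at about 24% in these data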
dFosB act-1: enhances mouse delta FosB homodimer DNA binding; purified delta FosB, TAMRA-CDK5 oligo fluorescence polarization; percent of positive-control signal above neutral wells; activation, % at 25 µM; 340,000 tested, 0.99% active;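 active = mean activation above about 17%, with every replicate also reaching it, limit read from the data, passing the limit was not always enough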
Target sequence (P13346 whole entry, looked up): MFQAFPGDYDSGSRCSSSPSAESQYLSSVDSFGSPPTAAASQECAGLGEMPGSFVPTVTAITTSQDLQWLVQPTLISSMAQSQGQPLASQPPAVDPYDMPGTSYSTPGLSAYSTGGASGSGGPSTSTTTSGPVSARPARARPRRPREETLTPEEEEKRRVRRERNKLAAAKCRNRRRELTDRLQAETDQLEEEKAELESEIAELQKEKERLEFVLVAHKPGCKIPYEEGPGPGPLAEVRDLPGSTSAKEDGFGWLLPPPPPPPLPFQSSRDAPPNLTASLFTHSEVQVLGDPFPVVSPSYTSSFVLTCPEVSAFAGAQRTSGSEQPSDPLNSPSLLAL
Rpn11 block: inhibitors of human proteasome Rpn11. 360,000 tested, 0.59% active. O00487. inhibition, % at 20 µM. human 26S proteasome, Ub4-pepOG fluorescence polarization; 20S core pre-blocked with epoxomicin;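 active = inhibition at 20 µM, scaled to each plate's controls, above about 33%, limit read from the data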
ZTA counter: blocks Epstein-Barr virus ZTA, an EBNA-1 counter-screen. AID 2234. 320,000 tested, 0.15% active. ZTA-DNA binding, fluorescence polarization. inhibition, % at 11 µM; in the data active = inhibition above about 33%
Target sequence (P03206 whole entry, looked up): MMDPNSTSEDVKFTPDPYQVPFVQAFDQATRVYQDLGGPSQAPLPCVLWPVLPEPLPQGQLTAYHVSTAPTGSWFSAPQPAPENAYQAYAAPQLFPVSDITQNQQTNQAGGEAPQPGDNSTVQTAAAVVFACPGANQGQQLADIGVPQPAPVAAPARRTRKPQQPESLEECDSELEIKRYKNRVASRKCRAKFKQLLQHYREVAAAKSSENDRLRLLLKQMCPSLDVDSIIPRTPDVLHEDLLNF
NR3A LBD binder: NR3A (human) ligand-binding domain modulation. Tm shift relative to glycine control, % at 25 µM. 340,000 tested, 2.5% active. AID 1259313. NR3A LBD differential scanning fluorimetry, Tm shift; 0% = protein alone, 100% = glycine-bound protein;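 active = melting temperature shift of at least 10% of the positive control shift, at one fixed dose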
EBNA-1 inh: blocks EBNA-1 binding to DNA; EBNA-1 DNA binding, fluorescence polarization; inhibition, % at 14.8 µM; 300,000 tested, 0.34% active; in the data active = inhibition above about 28%
dFosB act-2: delta FosB (mouse) homodimer activation. activation, % at 24.9 µM. shares compounds with dFosB act-1. purified delta FosB, TAMRA-CDK5 oligo fluorescence polarization; normalised: neutral wells 0, positive control 100. 2,400 tested, under 10 active;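 active = highest replicate activation at or above 34% and every replicate reaching that threshold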;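 note: higher polarization means more probe DNA bound by delta FosB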
Each line names hits and unclear results; the compound was inactive in the other large screens (follow-up assays come after a bar, where shown). Sampled rows, rich in hits. Any-hit rate of the full collection: about 4.5%.

CCc1cc2cc3c(cc2nc1SCC(=O)Nc1c[nH]c(=O)[nH]c1=O)OCO3	dFosB act-1 70 | dFosB act-2 inactive
O=S(=O)(c1cccc(C(F)(F)F)c1)N1CCN(CC(O)COCc2ccccc2)CC1 (stereo unspecified)	none (no result: TPT1 inhibitor, ZTA counter, EBNA-1 inh)
Cc1ccccc1CNC(=O)C1CCCN(c2nnc(C)c3c(C)n(-c4ccccc4)nc23)C1 (stereo unspecified)	dFosB act-1 17.8 | dFosB act-2 inactive
N#CCCN(C(=O)COC(=O)C1=NNC(=O)CC1)c1ccccc1	none
O=C(COC(=O)c1ccc(O)cc1O)Nc1ccc2c(c1)OCCO2	none (no result: TPT1 inhibitor, EBNA-1 inh)
O=C(CCc1nc2ccccc2c(=O)[nH]1)NNC(=O)COc1ccccc1Cl	dFosB act-1 56 | dFosB act-2 inactive
CCCCNS(=O)(=O)c1ccc(NC(=O)C2c3ccccc3Oc3ccccc32)cc1	dFosB act-1 44, NR3A LBD binder 19 | dFosB act-2 inactive
CCCC(=O)Nc1nc(C)c(-c2csc(Nc3ccccc3C)n2)s1	none
Cc1ccsc1C(=O)NNC(=O)Nc1ccc(Cl)c(Cl)c1	dFosB act-1 25 | dFosB act-2 inactive
COc1ccc(-n2c(=S)[nH]c3cc(C(=O)Nc4ccc(OC)c(OC)c4)ccc3c2=O)cc1	dFosB act-1 126.7 | dFosB act-2 inactive
O=C(NC(Cc1ccccc1)c1nc2ccccc2[nH]1)c1ccc(Cl)c([N+](=O)[O-])c1 (stereo unspecified)	dFosB act-1 31 | dFosB act-2 inactive
O=C(Cc1ccccc1F)Nc1nc(-c2cccnc2)cs1	dFosB act-1 39 | dFosB act-2 inactive
CN1/C(=C\C=[N+](C)c2ccccc2)C(C)(C)c2ccccc21	none
COCCOC(=O)C1=C(C)NC(SCC(=O)NC(C)(C)C)=C(C#N)C1c1ccco1 (stereo unspecified)	none (no result: TPT1 inhibitor, ZTA counter, EBNA-1 inh)
CC1CCCC/C1=N\Nc1ccc(S(N)(=O)=O)cc1[N+](=O)[O-] (stereo unspecified)	none
CCCCn1c(N)c(N(CC(C)C)C(=O)C2CCN(S(=O)(=O)c3ccc(OCC)cc3)CC2)c(=O)[nH]c1=O	dFosB act-1 19 | dFosB act-2 inactive
O=C(Nc1ccc(F)cc1)Nc1nnc(Cc2ccccc2F)s1	dFosB act-1 20.9 | dFosB act-2 inactive
Nc1ccccc1C(=O)NN=Cc1cccc([N+](=O)[O-])c1	none (no result: TPT1 inhibitor, dFosB act-1, ZTA counter, NR3A LBD binder, EBNA-1 inh)
Cc1cc(/C=C2\SC(=O)N(C)C2=O)c(C)n1-c1ccc(O)cc1	none
O=C(c1ccco1)N1CCN(Cc2nc(-c3cccs3)no2)CC1	none
CC(=O)Nc1ccc(NC(=O)CSc2nc(N)c(NC(=O)c3ccccc3F)c(=O)[nH]2)cc1	dFosB act-1 17 | dFosB act-2 inactive
c1ccc(CNc2nc(-c3cccs3)nc3ccccc23)cc1	dFosB act-1 17, NR3A LBD binder 24 (no result: TPT1 inhibitor, ZTA counter, EBNA-1 inh) | dFosB act-2 inactive
O=C(Nc1ccc(-c2nc3cccnc3s2)cc1)c1ccc(Br)o1	dFosB act-1 35, NR3A LBD binder 20 (no result: TPT1 inhibitor, ZTA counter, EBNA-1 inh) | dFosB act-2 inactive
C/C(=N\N=C(/N)SC1CC(=O)N(c2ccc(Cl)c(Cl)c2)C1=O)c1cccs1 (stereo unspecified)	dFosB act-1 25, NR3A LBD binder 34 | dFosB act-2 inactive
CC(C(=O)NCc1cccnc1)c1ccc([N+](=O)[O-])cc1 (stereo unspecified)	none
COc1ccc(N2C(=NC(=O)C3CCCO3)SC3CS(=O)(=O)CC32)cc1 (stereo unspecified)	none
CCCSc1nc(N)c2c3c(sc2n1)CN(C)CC3	none
Cc1c(Cl)cccc1NC(=O)CNC(=O)C1CCN(C(=O)Nc2ccccc2)CC1	dFosB act-1 24 (no result: TPT1 inhibitor, EBNA-1 inh) | dFosB act-2 inactive
COC(=O)CNc1nc(Cl)nc(Nc2ccc(Cl)cc2)n1	dFosB act-1 48 | dFosB act-2 inactive
O=C(c1nc2ccccn2c1CNCCOc1cccnc1)N1CCOCC1	none
C[C@H](O)C#Cc1cnc2c(c1)C(=O)N([C@H](C)CO)C[C@@H](C)[C@@H](CN(C)Cc1ccc(-c3ccccc3)cc1)O2	none (no result: TPT1 inhibitor, dFosB act-1, ZTA counter, NR3A LBD binder, EBNA-1 inh)
Cc1ccccc1NC(=O)c1ccc(F)c(S(=O)(=O)N2CCN(c3ccccn3)CC2)c1	dFosB act-1 19 | dFosB act-2 inactive
CN1CCN(c2cc(-c3ccccc3)nc3cc(-c4ccc(F)cc4)nn23)CC1	none
CCOC(=O)c1sc(NC(=O)CCc2ccc(OC)cc2)nc1C	dFosB act-1 25 | dFosB act-2 inactive
C/C(=N\NC1=NCCN1)c1ccc(N)c([N+](=O)[O-])c1	none
CCc1noc(C)c1C(=O)OCC(=O)N(C)c1c(N)n(Cc2ccccc2)c(=O)[nH]c1=O	none
CC[C@@]1(C(=O)OC)N[C@H](CN(C)S(=O)(=O)c2ccc(OC(F)(F)F)cc2)[C@@H]2C(=O)N(C)C(=O)[C@@H]21	none (no result: TPT1 inhibitor, ZTA counter, EBNA-1 inh)
Cc1ccc(C)c(OCC(=O)NCCNC(=O)COc2cc(C)ccc2C)c1	none
COc1ccc(NC(=O)CN2C(=O)NC(C)(C3CC3)C2=O)c(OC)c1 (stereo unspecified)	none (no result: TPT1 inhibitor, EBNA-1 inh)
O=C(N/N=C/c1cccc(O)c1)c1ccc(COc2cccc3cccnc23)cc1	dFosB act-1 33 | dFosB act-2 inactive
Cc1nc(NC(=O)c2ccco2)sc1C(=O)O	none
Cc1ccc(Nc2nc(N)nc(CSc3nc4ccccc4s3)n2)cc1	dFosB act-1 52.6, NR3A LBD binder 17.0 | dFosB act-2 inactive
Cc1cc(C(=O)N/N=C/c2c[nH]c3ccccc23)c(C)o1	none
COc1ccc(C(=O)NN(C)c2nc(-c3ccccc3)nnc2C(F)(F)F)cc1	dFosB act-1 68 | dFosB act-2 inactive
COc1ccc(-n2c(=S)[nH]c3cc(C(=O)Nc4cc(C(N)=O)ccc4OC)ccc3c2=O)c(OC)c1	dFosB act-1 31.5 | dFosB act-2 inactive
CCN(CC)S(=O)(=O)c1ccc(/C=C/C(=O)OCC(=O)Nc2ccc(S(N)(=O)=O)cc2)cc1	dFosB act-1 116 | dFosB act-2 inactive
CCOc1ccccc1CNC(=O)Cn1nc(C)c2c(C)n(-c3ccc(C)cc3)nc2c1=O	dFosB act-1 52.8 | dFosB act-2 inactive
O=C(CCC(=O)Nc1ccc(Cl)cc1Cl)NNC(=O)Nc1ccccc1	dFosB act-1 34 | dFosB act-2 inactive
CCN1CCN(Cc2ccc(NC(=O)c3cc(NC(=O)N4CCNC4=O)cc(OC)c3)cc2C(F)(F)F)CC1	none
c1ccc(CNc2nc(-c3ccccn3)nc3ccccc23)cc1	none
CCOc1ccc(-c2nnc3ccc(SCC(=O)Nc4nc5ccc(C)cc5s4)nn23)cc1	dFosB act-1 41.6, NR3A LBD binder 21.5 | dFosB act-2 inactive
Cc1ccccc1N(C(=O)c1snc(C(N)=O)c1N)C(C(=O)NCc1ccccc1)c1ccc(O)cc1 (stereo unspecified)	dFosB act-1 41 | dFosB act-2 inactive
COc1ccc(-c2csc(Nc3cc(C)ccn3)n2)cc1C	none
COc1ccc(-c2nnc(SCC(=O)c3ccc(O)cc3O)o2)cc1	dFosB act-1 40 | dFosB act-2 inactive
CCOC(=O)c1c(C)oc2ccc(NS(=O)(=O)c3cccs3)cc12	none

From PubChem BioAssay
